# Most compounds without a hit are left out; they make up all but 10% or so of the library.
# BAZ2B inh – qHTS Assay for Inhibitors of BAZ2B | Bromodomain adjacent to zinc finger domain protein 2B (Homo sapiens), Q9UIF8 | hit rate 4.4% among 360,000 | AID 504333, 2011 | AlphaScreen BAZ2B-H3K14Ac peptide displacement | Potency, µM (doses to about 114 µM), hits mostly inhibitors; further: nearly all actives have a fitted effect of over 60% in size
#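 Complex of BAZ2B and biotin-H3K14Ac (50 nM apiece) forms over 30 min at RT, then faces library compounds up to 110 uM for another 30 min; AlphaScreen beads added, 20 min dark incubation, luminescence read.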
# JMJD2A Tudor – qHTS Assay for Inhibitors of JMJD2A-Tudor Domain; Lysine-specific demethylase 4A (Homo sapiens), O75164; AlphaScreen JMJD2A-Tudor / H3K4me3 peptide binding; Potency, µM (series often up to 114 µM), usual class: inhibitors; hit rate 4.4% among 390,000; AID 504339, 2011; further: nearly all actives have a fitted effect of over 50% in size
# HP1b binding inh – HTS for Inhibitors of HP1-beta Chromodomain Interactions with Methylated Histone Tails; AlphaScreen HP1-beta / biotin-H3K9me3 peptide binding; Chromobox protein homolog 1 (Homo sapiens), P83916; AID 540317, 2011; Potency, µM (titrated, usually from 114 µM), usual class: inhibitors; hit rate 0.56% among 390,000; further: nearly all actives have a fitted effect of over 70% in size
# Target sequence (P83916 whole entry, looked up): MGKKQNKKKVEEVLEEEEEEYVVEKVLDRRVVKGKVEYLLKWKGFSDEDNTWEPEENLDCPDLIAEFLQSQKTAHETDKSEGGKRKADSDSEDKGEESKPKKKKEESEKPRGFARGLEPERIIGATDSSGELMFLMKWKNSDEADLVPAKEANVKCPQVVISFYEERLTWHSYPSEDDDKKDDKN
#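 HP1-beta protein (50 nM final) preincubated 30 min at room temperature with biotinylated H3(1-18)K9me3 peptide (50 nM) in PBS pH 7.4, 0.01% Tween-20, then compound added for 30 min. AlphaScreen streptavidin donor/nickel chelate acceptor beads (10 ug/mL final), 30 min dark, luminescence read.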
# CtBP-E1A blk – qHTS Assay for Inhibitors of the CtBP/E1A Interaction. CtBP / adenovirus E1A interaction (AlphaScreen). AlphaScreen GST-E1A/His-CtBP binding, 1536-well; stronger effect = lower value. activity change, % (test concentration not listed). hit rate 0.49% among 340,000; in the data active means activity change below about -65%; inconclusive means mostly about -30% to -63%
#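 Homogeneous bead-based format: GST-tagged E1A captured on glutathione donor beads, His-tagged CtBP on nickel acceptor beads; compounds precede bead addition by 2 h at 37 °C.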
# Six1-Eya2 blk – qHTS Assay for Inhibitors of the Six1/Eya2 Interaction; Homeobox protein SIX1 (Homo sapiens) + Protein phosphatase EYA2 (Homo sapiens), …; AlphaScreen GST-Six1/His-Eya2 binding, biochemical; stronger effect = lower value; activity change, % (concentration not given with the values); hit rate 0.56% among 360,000; AID 651725, 2012; in the data active means activity change below about -65%; inconclusive means mostly about -30% to -63%
#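 Homogeneous AlphaScreen proximity assay pairing GST-Six1 with His-tagged Eya2 (added as 5X mix: 250 nM and 500 nM) in 50 mM Tris pH 8.0, 300 mM NaCl, 1 mM TCEP. Glutathione donor and nickel acceptor beads; 1 h, 37 °C, dark.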
# G9a block – qHTS Assay for Inhibitors of Histone Lysine Methyltransferase G9a. Potency, µM (doses to about 102 µM), actives largely listed as inhibitors. G9a H3K9 monomethylation, AlphaScreen, 2 h. hit rate 8.8% among 350,000. AID 504332, 2011; further: nearly all actives have a fitted effect of over 75% in size
# Target sequence (Q96KQ7 913-1193 limits assumed): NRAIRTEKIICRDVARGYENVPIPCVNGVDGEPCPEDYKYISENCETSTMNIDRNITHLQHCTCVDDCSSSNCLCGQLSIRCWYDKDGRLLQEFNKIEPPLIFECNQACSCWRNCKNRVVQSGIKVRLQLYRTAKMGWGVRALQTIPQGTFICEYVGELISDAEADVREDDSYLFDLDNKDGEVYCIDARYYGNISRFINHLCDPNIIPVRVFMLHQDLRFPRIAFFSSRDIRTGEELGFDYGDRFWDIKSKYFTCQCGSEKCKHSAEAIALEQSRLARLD
#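 Readings reflect AlphaScreen signal from monomethyl-H3K9 antibody detection. HMT at 20 nM; substrate b-H3K9 500 nM; cofactor SAM 20 uM; 2 h RT reaction; compounds tested as titrations in qHTS with 15 min preincubation.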
# A number is an active result; . = inactive; ? = inconclusive; / = not tested or not shown; [ ] = remark or other dose. Unless noted, the call rests on the fitted dose curve; in most records, active means well fitted inhibition curve with a large enough effect; inconclusive means small, poorly fitted or top-dose-only effect; inactive means no such curve, though single readings can be large or run the other way.
SMILES,BAZ2B inh,JMJD2A Tudor,HP1b binding inh,CtBP-E1A blk,Six1-Eya2 blk,G9a block
COc1cccc(OC)c1OCC(O)CN1CCN(c2ccccc2F)CC1 (centres undefined),.,.,.,.,.,.[2.33 µM]
C/C(=N\N=c1/scc(C)n1Cc1ccco1)c1cccc([N+](=O)[O-])c1,10µM,25µM,?,.,?,?
Cc1ccc(S(=O)(=O)N2CCN(C(=O)COc3ccc(-c4nnco4)cc3)CC2)cc1,.,.,.,.,.,.
COCCCNC(=S)NNC(=O)c1ccccc1Br,.,.,.,.,.,.
CCN1CCN(CC(O)COCC2COc3ccccc3O2)CC1 (centres undefined),.,.,.,.,.,?
CC1(C)C(=O)Nc2ccccc2N1C(=O)CSc1nnc2ccccn12,.,.,.,/,.,.
COc1cc(OC)c(NC(c2nnc(-c3ccccc3)o2)c2ccc(F)cc2Cl)cc1Cl (centres undefined),?,?,.,/,/,11µM
Cc1nn(C)c(Sc2ccccc2N)c1[N+](=O)[O-],.,18µM,.,/,.,7.9µM
NCCc1c(-c2ccccc2)n(-c2ccccc2)c2ccccc12,22µM,32µM,?,?,.,45µM
Cc1ccc(C)c(SCC(=O)OCC(=O)c2ccco2)c1,50.1µM,79.4µM,?,.,.,?
CC(C)NCC#CCOc1ccc(Cl)cc1,?,44.7µM,.,/,.,7.94µM
CC(C)Cc1nn2c(N)c(/C=C3\C=Nc4ccccc43)c(=O)nc2s1,.,.,.,.,.,?
Nc1ccccc1Sc1ccc(C(=O)c2ccccc2C(=O)O)cc1[N+](=O)[O-],.,?,.,.,.,20µM
Cc1ccc(C)n1-c1ccc(C(=O)NCc2ccncc2)cc1,/,?,.,/,.,.
O=C(CSc1nc2ccccc2n1Cc1ccccc1)N1CCN(c2ccc(F)cc2)CC1,.,.,.,/,/,.
CCS(=O)(=O)c1ccccc1C(=O)NC1CCCc2ccccc21 (centres undefined),.,.,.,.,.,39.8µM
Cc1ccc(-c2n[nH]c(=S)n2Cc2ccccc2)cc1,.,40µM,.,.,.,1.6µM
COc1cc(OC)c(NC(=O)c2cc3c(=O)oc4ccc(C)cc4c3s2)cc1Cl,.,.,.,/,/,.
O=C(c1ncn(Cc2ccccc2)c1C(=O)N1CCN(c2ccccc2)CC1)N1CCN(c2ccccc2)CC1,/,?,.,.,.,/
CC(C)CN(C(=O)COC(=O)c1cnccn1)c1c(N)n(Cc2ccccc2)c(=O)[nH]c1=O,.,.,.,.,.,?
Cc1ccc(CN2CC(C(=O)Nc3nnc(SCc4c(Cl)cccc4Cl)s3)CC2=O)cc1 (centres undefined),?,?,.,.,.,10µM
COc1ccccc1OCc1nc(-c2cccc(C)c2)no1,.,.,.,/,/,.
CCCC(NC(=O)c1c(C)noc1C)C12CC3CC(CC(C3)C1)C2 (centres undefined),.,.,.,.,.,.
Cn1c(=O)[nH]c(=O)c2c1nc(N1CCCCC1)n2C/C=N/Nc1ccc(C(=O)O)cc1,.,.[11.4 µM],.,.,.,71µM
CCOC(=O)c1ccccc1NC(=O)CSc1cn(CC(=O)N2CCOCC2)c2ccccc12,?,.,.,/,/,.
CC(C)(C)c1ccc2c(c1)N(CC(=O)N1CCCC1)C(=O)CO2,.,.,.,.,.,/
Cn1c(=O)[nH]c(=O)c2c1nc(SCCN1CCCCC1)n2CCCc1ccccc1,.,?,.,.,.,8.91µM
COc1ccc(N2CCN(c3ncnc4c3cnn4C)CC2)cc1,.,.,.,/,/,14µM

# Screening results: PubChem BioAssay, National Center for Advancing Translational Sciences (NCATS)
